These results are taken from PubChem BioAssay AID504339 (National Center for Advancing Translational Sciences (NCATS), 2011).

Structures are written as SMILES. In all, about 390,000 compounds went through this assay and about 17,000 (4.4%) were called active. About 8% were inconclusive and are not listed. The list comes from a sample in which actives are over-represented; it also holds similar structures and randomly drawn compounds. A number with no mark means an inactive call. Calls come from the whole dose curve; as a rule, active = well fitted inhibition curve with a large enough effect; inconclusive = small, poorly fitted or top-dose-only effect; inactive = no such curve, though single readings can be large or run the other way.
% is set by controls: 0 for no effect and ±100 for the full control effect; potency is the fitted concentration of half-maximal effect.

Sequence of Lysine-specific demethylase 4A (Homo sapiens) (O75164 whole entry, looked up, the tested form may be a part): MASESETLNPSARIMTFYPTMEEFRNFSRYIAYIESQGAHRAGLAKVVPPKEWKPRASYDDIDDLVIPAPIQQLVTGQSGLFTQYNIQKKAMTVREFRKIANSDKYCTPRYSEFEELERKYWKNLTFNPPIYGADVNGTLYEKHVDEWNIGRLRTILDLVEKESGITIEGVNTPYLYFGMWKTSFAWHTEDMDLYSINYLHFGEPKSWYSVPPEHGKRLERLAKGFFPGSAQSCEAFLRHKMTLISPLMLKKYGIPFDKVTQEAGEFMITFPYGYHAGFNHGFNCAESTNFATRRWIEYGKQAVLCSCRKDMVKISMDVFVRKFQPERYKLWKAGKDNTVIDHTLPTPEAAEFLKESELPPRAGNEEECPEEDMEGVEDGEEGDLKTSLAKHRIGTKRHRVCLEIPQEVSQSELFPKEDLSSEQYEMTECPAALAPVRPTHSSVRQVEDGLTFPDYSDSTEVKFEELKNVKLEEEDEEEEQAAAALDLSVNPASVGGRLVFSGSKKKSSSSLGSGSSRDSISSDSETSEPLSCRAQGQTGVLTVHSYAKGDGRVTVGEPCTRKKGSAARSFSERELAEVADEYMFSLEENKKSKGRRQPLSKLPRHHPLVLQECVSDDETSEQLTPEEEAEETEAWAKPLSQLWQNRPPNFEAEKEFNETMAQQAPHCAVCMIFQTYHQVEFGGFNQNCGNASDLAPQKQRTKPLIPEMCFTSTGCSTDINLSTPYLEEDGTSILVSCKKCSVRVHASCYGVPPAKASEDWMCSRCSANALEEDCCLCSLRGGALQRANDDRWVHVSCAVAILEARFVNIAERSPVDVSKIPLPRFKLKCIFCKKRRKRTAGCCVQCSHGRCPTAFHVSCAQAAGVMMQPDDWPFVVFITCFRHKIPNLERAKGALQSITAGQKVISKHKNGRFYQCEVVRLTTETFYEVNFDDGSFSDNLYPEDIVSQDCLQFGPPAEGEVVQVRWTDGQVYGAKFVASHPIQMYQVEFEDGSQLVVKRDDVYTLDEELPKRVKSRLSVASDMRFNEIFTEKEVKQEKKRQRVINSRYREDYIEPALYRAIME

The experiment addresses Lysine-specific demethylase 4A (Homo sapiens) (UniProt O75164). Put plainly: qHTS Assay for Inhibitors of JMJD2A-Tudor Domain. Note: nearly all actives have a fitted effect of over 50% in size. The settings on record: AlphaScreen JMJD2A-Tudor / H3K4me3 peptide binding; series mostly up to 114 µM; activity change, negative = inhibition: at the top concentration. From the text:
JMJD2A is a jumonji-domain-containing lysine demethylase that uses Fe(II) together with 2-OG to effect oxidative demethylation of histones. Methylation is one of many […] modification that affect epigenetic transcription. […] It is proposed that the functions of JmjD2A binding to the histones, is to maintain marks after they are installed and to spread the modifications by […], establishing a self-propagating cycle for rapid methylation over a large area of chromatin. […] Thus, small molecule targeting of the JMJD2A-tudor domain interaction with its target methylhistone mark is expected to enable sophisticated experiments probing the fine regulatory pathways leading to selective demethylation of a given methyllysine locus based on the methylation state of adjacent histone marks. A quantitative high throughput AlphaScreen has been developed to identify small molecule inhibitors based on a protocol published by NCGC and SGC [4].
Although AlphaScreen has significant advantages with its utility in a variety of epigenetic target assays, the primary screening data provided in this deposition should be used with caution due to the prevalence of screening artifacts. The top compound concentration tested was high (>100uM) in this assay, which increases number of actives and potential artifacts. An AlphaScreen counterscreen is highly recommended to be run against any putative actives to eliminate non-specific artifacts. Alternatively, one can use other AlphaScreen assays in PubChem to filter out promiscuous hits.
[1] Lee, J. et al. Distinct binding modes specify the recognition of methylated histone H3K4 and H4K20 by JMJD2A-tudor. Nat Struct Mol Biol. 15(1); 109-11. 2008. PMID: 18084306
[2] Yasgar, et al. Compound Management for Quantitative High-Throughput Screening. JALA. 2008 Apr;13(2):79-89. PMID: 18496600
[3] Inglese, et al. Quantitative high-throughput screening: a titration-based approach that efficiently identifies biological activities in large chemical libraries. Proc Natl Acad Sci. 1;103(31):11473-8. 2006. PMID: 16864780
[4] Quinn et al. A homogeneous method for investigation of methyl-dependent protein-protein interactions in epigenetics. Nucleic Acids Res., 38(2):e11. 2010. PMID: […]
[5] Baell,Holloway. New substructure filters for removal of pan assay interference compounds (PAINS) from screening libraries and for their exclusion in bioassays. J Med Chem. 53(7):2719-40. 2010. PMID: 20131845
NIH Molecular Libraries Probe Production Network [MLPCN]
NIH Chemical Genomics Center [NCGC]
Structural Genomics Consortium (SGC)
To each well of a 1,536w plate, 2ul of JMJD2A-Tudor (final 100nM) and 1ul biotinylated histone peptide methylated at Lys4 [b-H3(1-18)K4me3] (final 50nM) were added in 1x PBS buffer, pH 7.4, containing 0.01% Tween-20, using a nanoliter dispenser. Formation of a protein-peptide complex proceeded at room temperature for 30 min. A Kalypsys pin-tool transferred 23nl of library compound solution in DMSO to each well. Following a 30 min incubation of the protein-peptide complex with compounds at room temperature, a mixture of 40 µg/mL each streptavidin-coated donor and nickel chelate acceptor AlphaScreen beads (final 10 µg/mL) was added in a 1ul dispense for a final volume of 4ul, followed by a brief centrifugation (1000 rpm, 1 min). Plates were incubated protected from the light for 20 min at room temperature. Microplates were then read on an EnVision multilabel plate reader using the 1,536 plate HTS AlphaScreen aperture (excitation time 80 ms, measurement time 240 ms).
(In general: In qHTS, concentration-response curves come from the screen itself.)
With `CC1CC=CCC12C(=O)NC(=S)NC2=O` (configuration not stated), the “activity change, negative = inhibition” value is -2.78%.

On to `O=C1NC(=O)N(Cc2ccco2)C(=O)/C1=C\c1cccn1CCOc1ccccc1`, for which the “activity change, negative = inhibition” value is -23.6%.

`CNP1(NC)=Nc2nn(-c3ccccc3)c(N)c2C(c2ccccc2)=N1`: the “activity change, negative = inhibition” value is -14.5%.

Consider `c1ccc(CCNC2CCCCCC2)cc1`, for which the Potency is 70.8 µM (active).

Take `COC(=O)N(c1ccc(OC)cc1)P1(=S)OCCC(C)O1` (configuration not stated): the Potency was 79.4 µM (active).

With `C[C@]12CCC3C(CC[C@H]4[C@H](O)[C@H](O)CC[C@]34C)C1CC[C@@H]2O` (some centres not stated), the “activity change, negative = inhibition” value is 0%.

Consider `CC(=O)c1c(O)n(C2CCCCCC2)c(=O)[nH]c1=O`, for which the “activity change, negative = inhibition” value was -27.2%.

In the case of `COc1ccccc1-n1c(O)c(C=NC2CC2)c(=O)[nH]c1=O`, the “activity change, negative = inhibition” value is 25.3%.

`c1cncc(CNCCc2c[nH]c3ccccc23)c1`: the “activity change, negative = inhibition” value was -11.6%.

As for `CCOc1ccc(CN(CCCl)CCCl)cc1C(=O)OC`, the Potency was 25.1 µM (active).

For `COC(=O)C1=C(c2ccc(Cl)c(C(F)(F)F)c2)C[C@@H]2CC[C@H]1N2C(=O)NC1CC1`, the “activity change, negative = inhibition” value was -5%.

With `O=C(Cc1ccc(Cl)cc1)NCCN1CCN(C(=O)Cc2ccc(Cl)cc2)CC1`, the “activity change, negative = inhibition” value is -13.7%.

With `Cn1c(O)c(C=NCCN2CCNCC2)c(=O)n(C)c1=O`, the “activity change, negative = inhibition” value is -6.87% [at 57.1 µM].

In the case of `O=C(Cc1ccccc1[N+](=O)[O-])N1CCN(Cc2ccc3c(c2)OCO3)CC1`, the “activity change, negative = inhibition” value is -22.4%.

Turning to `COc1ccc(N2C(=O)/C(=C/c3ccco3)C(=O)NC2=S)cc1`, the Potency is 10 µM (active).

Take `CC(C)N(CC#CCC1(O)c2ccccc2-c2ccccc21)C(C)C`: the “activity change, negative = inhibition” value was -4.64%.

`O=C1NC(=O)C(Cc2ccccc2)C(=O)N1`: the “activity change, negative = inhibition” value was -8.28%.

`COc1ccc(-n2c(O)c(C(C)=Nc3ccc4c(c3)CCC4)c(=O)[nH]c2=O)cc1`: the “activity change, negative = inhibition” value is -6.38%.

As to `O=C1NC(=O)C(CCOc2ccccc2)(CCc2ccccc2)C(=O)N1`, the “activity change, negative = inhibition” value is 12.6%.

Regarding `CCC(C)n1c(O)c(/C=N/Nc2nc3c(c(=O)n(C)c(=O)n3C)n2C)c(=O)[nH]c1=S` (configuration not stated), the Potency was 79.4 µM (active).

Turning to `CCCC[N+]1(C)C2CC(OC(=O)C(CO)c3ccccc3)CC1C1OC12` (configuration not stated), the “activity change, negative = inhibition” value is -1.44%.

For `O=C1NC(=O)N(c2ccccc2)C(=O)/C1=C/c1ccc([N+](=O)[O-])s1`, the Potency is 56.2 µM (active).

Consider `c1cc2c(cc1[C@H]1OC[C@H]3[C@@H]1CO[C@@H]3c1ccc3c(c1)OCO3)OCO2`, for which the “activity change, negative = inhibition” value is -20.7%.

Turning to `CN(C)P(=S)(Nc1ccccc1)C(Cl)(Cl)Cl` (configuration not stated), the “activity change, negative = inhibition” value was 2.26% [at 57.1 µM].

On to `Cc1cc(-c2n[nH]c(=S)n2-c2ccc(C)c(C)c2)no1`, for which the Potency was 3.16 µM (active).

As to `O=C(c1ccccc1[N+](=O)[O-])N1CCC2(CC1)OCCO2`, the “activity change, negative = inhibition” value was -6.21%.

In the case of `CCOP(=S)(OCC)SCOC(=O)NCC(=O)OC`, the “activity change, negative = inhibition” value is 9.97%.

Regarding `CCc1cccc2c(C#N)cn(CC(=O)N3CCOCC3)c12`, the “activity change, negative = inhibition” value was -5.97%.

With `Cn1cc(/C=C/c2nc3ccccc3c(=O)n2-c2ccccc2)c2ccccc21`, the “activity change, negative = inhibition” value is -25.8%.

Turning to `C[C@]12CCCCC1=CC(=O)C1C2CC[C@@]2(C)C1C[C@@H](F)[C@@H]2O` (some centres not stated), the “activity change, negative = inhibition” value was 1.38%.

For `CC(CC(C#N)(c1ccccc1)c1ccccc1)N1CCCCC1` (configuration not stated), the “activity change, negative = inhibition” value is -3.5%.

Regarding `COc1ccc(CN2C(=O)NC(=O)/C(=C\c3ccc(OC)c(OC)c3OC)C2=O)cc1`, the Potency was 56.2 µM (active).

For `CCN1CC2C3CCC(C)(O3)C2C1` (configuration not stated), the “activity change, negative = inhibition” value is -21.9%.

As for `COc1cccc(OC)c1C(=O)NC(=S)N1C[C@H]2C[C@H](C1)c1cccc(=O)n1C2`, the “activity change, negative = inhibition” value was -17.7%.

In the case of `c1cncc(CNC2=NCCC2)c1`, the activity change, negative = inhibition is 0% [at 57.1 µM].

Consider `CN(C)/C=C(\C=[N+](C)C)c1[nH]ncc1[N+](=O)[O-]`, for which the “activity change, negative = inhibition” value was -5.84%.

Take `O=C(O)COc1ccccc1/C=C1\C(=O)NC(=O)N(CCC2=CCCCC2)C1=O`: the “activity change, negative = inhibition” value was -0.699%.

For `CCC1(C)CC(CCNCc2ccc(N(C)C)cc2)(c2ccc(F)cc2)CCO1` (configuration not stated), the Potency is 44.7 µM (active).

For the compound `COc1cc([C@@H]2c3cc4c(cc3[C@H](OC(C)=O)[C@H]3COC(=O)[C@H]23)OCO4)cc(OC)c1OC`, the “activity change, negative = inhibition” value is -12.1%.

Regarding `COc1ccc(CNCCc2ccc3c(c2)OCO3)c(OC)c1OC`, the Potency is 89.1 µM (active).

Regarding `COC(=O)C1=C(c2cc3ccccc3s2)C[C@@H]2CC[C@H]1N2C(=O)NCc1cccc2ccccc12`, the “activity change, negative = inhibition” value is -13.7%.

Turning to `COC1=CC=C2[C@H]3Cc4ccc(OC)c5c4[C@@]2(CCN3C)C1O5` (some centres not stated), the “activity change, negative = inhibition” value was -11%.

In the case of `COP(=O)(OC)C(NC(=O)c1ccc(C)cc1)C(Cl)(Cl)Cl` (configuration not stated), the “activity change, negative = inhibition” value is 1.03%.

Turning to `CC(C)c1ccc(-n2c(O)c(/C=N/N3CCOCC3)c(=O)[nH]c2=S)cc1`, the “activity change, negative = inhibition” value is -11.7%.

With `O=c1c2ccccc2nc(-c2ccc(Cl)cc2Cl)n1-c1ccncc1`, the “activity change, negative = inhibition” value was -3.7%.

As to `CCOC(=O)C1(c2ccccc2)CCN(CC(O)c2ccc(NC(C)=O)cc2)CC1` (configuration not stated), the “activity change, negative = inhibition” value is -19.3%.

Turning to `O=P1(Oc2ccccc2)CC(O)C(O)C(COCc2ccccc2)O1` (configuration not stated), the “activity change, negative = inhibition” value is -14.5%.

With `CC/C(=N\NC(=O)c1ccccc1O)c1c(O)n(Cc2ccccc2)c(=O)[nH]c1=O`, the “activity change, negative = inhibition” value is -0.735% [at 11.4 µM].

Regarding `CCN(CC)C(=O)c1ccc(NC(=O)c2cc(-n3cnnc3)ccc2Cl)cc1`, the “activity change, negative = inhibition” value was -15.3%.

In the case of `CCC(=NCCc1ccccc1)c1c(O)n(C2CCCCC2)c(=O)[nH]c1=O`, the “activity change, negative = inhibition” value is -27.9%.

Take `CC1CCCCN1Cc1cccnc1` (configuration not stated): the Potency was 8.91 µM (active).

On to `COc1ccccc1CN1CCN(C(=O)Cc2ccccc2)CC1`, for which the Potency was 2.51 µM (active).
